The results in this text go back to the supplement of paper PMC6555819.

The subject of this assay is VDR:RXRa (NR concentration 270 nM, RXRa partner concentration 90 nM). Kind of assay: PBM binding z-score (relative to random genomic background probes); higher = stronger binding; sequences stand for … in GC…GCGATTGACAGCGTAGAATGAAGG
On the procedure: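 Protein-binding microarray (Agilent 4x180K custom design, double-stranded 60-nt probes: 5' GC cap, 34-nt variable region, 24-nt constant primer region; full probe sequence given). Purified or IVT nuclear receptor:RXRα heterodimers (3:1 NR:RXRα, mostly 270:90 nM) or homodimers were incubated for 1 h in PBS with 2% milk and no ligand, then detected with Alexa488 antibodies. Fluorescence from o1-orientation probes (~5 replicates averaged) was converted to z-scores against 500 random hg19 background probes. Variable regions are seed direct-repeat (DR0–DR5) sites, all their single-nucleotide variants and half-site ablations.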
On to TGAATGATGTTATAAGATCAGGGAACGTTGCAAA, for which the PBM binding z-score is -0.175. For TTACCAAGGTGAAAGGTCGTAGATGCACGCCTTG the value was 3.04; for ATCTCTAGGTAAACAAGTTCAGTGAATGCCGAAC, 4. The value for AGAACGAGGGCACGTTGAGTTGATAGCAGAGTAG was 2.32; that for CGTCCAAGGTCAGCGAGGTCAGTGAATGCCGAGT was 7.6. GCTTACGGGTCAAATGTTATAGCATGAATAGAAT gave a PBM binding z-score of 3.64.

In the case of TCATATAGGTAAATGCTAGGTGGAAGTCCGATCT, the PBM binding z-score amounted to 0.687.

With AATACAGGGTCACTAGGCCAGAGTCGGTACGAAT, the PBM binding z-score came to 4.03. The value for CCGACTGGGGCAAAGGTTACCATCCTCAGTACGA was 1.37. GCGACTGGGGCAAAGCAGGTTACCCTAAGGTTGG registered a PBM binding z-score of 0.0152. The value for GCGACTGGGGCTTCAGCAGGTTACCATAACTTAA was -0.361; that for CATACAGGGTCAGCTAGGCCAGAGCAGGGACGGC was 3.75; that for TCTCGTAGATCAACAGGAGGTTAAGAAAGATCGA was 0.875.

As to TCTTGTACATCAAAGGTTAAGAAAGCCGAAGCCT, the PBM binding z-score worked out at 1.55.

TCTATTAGTTGTAGGGCAACCGACGAGTCCGTTT registered a PBM binding z-score of 0.713. The value for CGAACGAGGGCATGAGTTGATAGTAAATGCCGAT was 1.17; that for TCTGCTAGGTCAACGATGGTCAGCAAATCTGCTA was 1.64. The value for GCTAGCAGGACATTTGGGTCACTCAATGACGGGC was 0.429; that for ACAAGCAGGCCAAGTTTGGGTCACTCAAACAAAG was 0.676. For TCACATAGGTAAAGGTGAAAGTCGAACGATATGA the value was 1.32; for CCTACTGGGCCACGAAAGGTCATGGATTCAGTGA, 4.1; for AGAATGAGGTTATTAAGATCAGAGAATTGCGGTC, 2.56. Regarding AGTCACAGTTCAGGACGAGGTAACGTAAAGCACG, the PBM binding z-score is 1.12. Turning to GCAGACAGGTGAAACGCAGGTAACTCGGGGTGGC, the PBM binding z-score is -0.198. For TAGCCTAGGTCAGCTCGGGCCAGTATACGCTATA the value was 0.763; for TGTCAAAGTTCAAATGTAACGTAAGTATCCACAC, 4.57. For CAAACTAGATCACGAAAGGTCAAAGTCGAATGAC the value was 4.79. Turning to CGTCCAAGGTCAAAGGTCAGTGGAGAGATGACGG, the PBM binding z-score turned out to be 6.82. The value for CCTATGAGTTGACCATAAGGGCAACCGAAGCTCG was 0.81; that for ACTAGTTGGTCAGCTGACGTCACACACAATTCGG was 0.0123; that for CATACTGGGCCACGAAAGGTCATTGATTCAGTGA was 4.3. The value for TCTTGTAGATCAGCAAGTTAAGAAAGCTGGCCAA was 0.28; that for CGTCCAAGGTGAAAGGTCAGTGAAGAGATGACGG was 3.69. The value for TCATATAGGTAAATAGGTGAAAGTCCGTAAGTTA was 1.25; that for CCTTACGGGTCACTGATAGGTTATAGCATTTGGA was 3.6; that for TATGCAGGGTCAAAGGCCAGAGTACGAATGTCGA was 4.61.

Regarding TTACCAAGGTGAGGGTCGTTGATCCCTCTGTAGA, the PBM binding z-score was found to be 0.884.

Sequence TCAGATAGGTAAATGCTAGGTGAAAGTCCGATCT had a PBM binding z-score of 0.407.

ATCTCTAGGTAAAGATAGTTCAGTTAATGCAAAT displayed a PBM binding z-score of 1.21.

Sequence TCTCGGAGGACACGAAGGTCACAGCTTTCCAGAG showed a PBM binding z-score of 4.05.
